FMDV inh: foot and mouth disease virus antiviral activity | FMDV antiviral cell-based qHTS | Potency, µM (top dose mostly 57.9 µM), for inactives: top-dose activity change, negative = inhibition, usual class: inhibitors | hit rate 1.2% among 410,000; calls by dose curve; tested in HEK293T cells; also: read-out not given here; nearly all actives have a fitted effect of over 45% in size
AMA1-RON2 inh: disrupts binding of P. falciparum AMA1 to RON2; Potency, µM (series often up to 58.2 µM), for inactives: top-dose activity change, negative = inhibition, hits mostly inhibitors; AID 720542; AlphaScreen AMA1-biotinylated RON2 peptide binding; hit rate 0.2% among 360,000;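 also: 0% = vehicle wells and -100% = peptide control; nearly all actives have a fitted effect of over 45% in size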
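AMA1 (3D7) with his tag at 25 nM final met compounds first, then biotinylated RON2 peptide at 25 nM; detection used donor plus acceptor beads, 10 µg/mL apiece, read by AlphaScreen after 30 min at room temperature.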
AmpC inh no detg: blocks E. coli AmpC beta-lactamase in detergent-free assay. AmpC nitrocefin hydrolysis, absorbance 480 nm, 0.0001% Triton. Potency, µM (top dose mostly 57.1 µM), for inactives: at the highest dose activity change, negative = inhibition, most hits filed as inhibitors. hit rate 0.52% among 330,000;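 also: plate controls were no compound for no effect and no enzyme for full effect; nearly all actives have a fitted effect of over 20% in size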
Target sequence (P00811 whole entry, looked up): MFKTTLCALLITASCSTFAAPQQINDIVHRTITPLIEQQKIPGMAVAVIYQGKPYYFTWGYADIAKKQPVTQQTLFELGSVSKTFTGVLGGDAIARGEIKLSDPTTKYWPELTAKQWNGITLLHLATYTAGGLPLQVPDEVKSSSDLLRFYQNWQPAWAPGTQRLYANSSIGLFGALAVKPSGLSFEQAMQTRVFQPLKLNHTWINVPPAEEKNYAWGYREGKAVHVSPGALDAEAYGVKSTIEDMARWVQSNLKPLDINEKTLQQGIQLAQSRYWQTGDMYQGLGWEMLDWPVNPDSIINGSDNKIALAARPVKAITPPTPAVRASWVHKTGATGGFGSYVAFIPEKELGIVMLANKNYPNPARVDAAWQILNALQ
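20 mM phosphate pH 7.0 + 0.01% (detergent screen) or 0.0001% Triton X-100; 5.3 nM AmpC reagent; cpd preinc 15 min RT; nitrocefin (800 uM stock) to start; A480 q20 s × 4 min; Activity was normalised to no-enzyme and no-compound control wells.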
Sm TGR inh: blocks Schistosoma mansoni thioredoxin glutathione reductase. Potency, µM (titrated, usually from 114 µM), inactives show at the highest dose activity change, negative = inhibition, most hits filed as inhibitors. AID 485364. Q962Y6. purified TGR, DTNB reduction, TNB absorbance 405 nm. hit rate 3% among 360,000; also: nearly all actives have a fitted effect of over 60% in size
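TGR 20 nM + NADPH 100 uM (dispensed conc.), cpd preinc 15 min RT; start with NADPH (500 uM addition) then DTNB (15 mM addition). Kinetic TNB absorbance, 405 nm filter. Four-parameter Hill fit across titration.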
AmpC detergent: inhibitors of E. coli AmpC beta-lactamase with detergent; P00811; AmpC hydrolysis of nitrocefin, absorbance 480 nm, 0.01% Triton; Potency, µM (doses to about 114 µM), inactives show top-dose activity change, negative = inhibition, actives largely listed as inhibitors; hit rate 0.041% among 370,000; AID 485294;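 also: 0% = no-compound wells and -100% = no-enzyme wells; nearly all actives have a fitted effect of over 25% in size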
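AmpC (5.3 nM in the dispensed reagent) in 20 mM phosphate pH 7.0 with 0.01% (detergent screen) or 0.0001% Triton X-100 was preincubated with compounds for 15 min at room temperature. Nitrocefin was then added from an 800 uM solution, and hydrolysis was followed at 480 nm.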
* hit, by the source's call; u = inconclusive; x = no result shown; [ ] = another dose, or the depositor's remark. Hits are enriched below; roughly 4.1% of the tested compounds scored in any of these assays. Unless noted, calls follow the shape of the dose curve; as a rule, active = well fitted curve in the direction sought with a large enough effect; inconclusive = small, poorly fitted or top-dose-only effect, or another doubt; inactive = no such curve, though single readings can be large; an effect the other way counts as inactive or inconclusive. Unless noted, % is scaled to controls: 0 for no effect and ±100 for the full control effect; potency is read from the fitted curve at half-maximal effect.

SMILES	FMDV inh	AMA1-RON2 inh	AmpC inh no detg	Sm TGR inh	AmpC detergent
CCCCC[C@H](O)/C=C/C1C(=O)C=C[C@H]1C/C=C\CCCC(=O)OC (some centres undefined)	25µM*	1%	x	x	x
S=c1[nH]nc(-c2ccco2)n1/N=C/C=C/c1ccco1	-19%	19%	-34%	u	-12%
CC1=Nc2ccccc2/C1=C/c1c(O)n(C)c(=O)[nH]c1=O	32µM*	-1%	-20%	-20%	-10%
COCCCNC(=O)c1ccc(-c2nc(CS(=O)(=O)c3ccc(C)cc3)c(C)o2)cc1	0%	x	x	25µM*	20%
COc1ccc(C(=O)CCN2CCCCCC2)cc1	-19%	-2%	-12%	18%	-3%
O=C1C(NS(=O)(=O)c2cccs2)=C(N2CCN(c3cccc(C(F)(F)F)c3)CC2)C(=O)c2ccccc21	u	10µM*	-58%	23%	-11%
O=C(NCc1noc2ccccc12)N1CCN(c2ccccc2)CC1	17%	x	x	4%	-5%
O=C(C1=C[C@H](c2ccc(Br)cc2)C[C@H](OCCCCO)O1)N1CCN(Cc2ccccc2)CC1	0%	27%	166%	35µM*	-4%
CCc1ccc(-n2nc(CO)c(C(=O)NCc3ccccc3Cl)n2)cc1	-7%	x	x	-7%	-2%
S=c1[nH]nc(COc2ccccc2)n1/N=C/C=C/c1ccccc1	-2%	17%[2.32 µM]	-5%	6%	-6%
CCCOc1ccc(C2Nc3cccc4cccc(c34)N2)cc1	5%	-1%	52%	14µM*	-12%
Cc1cc(C(=O)c2ccccc2)c(NC(=O)CCl)s1	u	1%	-14%	7.9µM*	0%
O=C(Nc1ccccc1)C1C2CCC3C(CCC21)C3(Cl)Cl (centres undefined)	-5%	0%	-48%	-11%	-6%
Cc1c(NC(C)c2cc(Cl)ccc2O)c(=O)n(-c2ccccc2)n1C (centres undefined)	2%	-3%	1%	u	1%
CCCCCCn1c(=O)c(F)cn(Cc2ccc(OC)c([N+](=O)[O-])c2)c1=O	0%	-9%	0.14µM*	-1%	2%
CCOC(=O)c1ccc(Nc2c(-c3ccc(O)c(OC)c3)nc3nc[nH]n23)cc1	0%	x	x	32µM*	6%
CC(C)CCn1c(=O)c2sccc2n2c(CCCC(=O)NCc3ccc(F)cc3)nnc12	-20%	x	x	0%	15%
CCOC(=O)c1ccc(NC(=O)CC2OCCN(CC)C2=O)cc1 (centres undefined)	2%	-4%	-24%	25µM*	0%
CCCCNC(=O)c1ccc(-c2nc(CS(=O)(=O)c3ccc(C)cc3)c(C)o2)cc1	0%	x	x	40µM*	20%
Cc1cc(SCC(=O)N2CCCC2=O)nc2c(C)cccc12	-9%	-9%	2%	-3%	-12%
COc1cccc(C2C(C(=O)c3cc4ccccc4o3)=C(O)C(=O)N2CCN2CCOCC2)c1 (centres undefined)	15%	-17%	7%	40µM*	-10%
CC(=O)c1cccc(NC(=O)COC(=O)c2ccc(S(C)(=O)=O)c([N+](=O)[O-])c2)c1	u	19%	5%	3.2µM*	0%
CC(=O)Nc1cccc(NC(=O)c2cc3c(=O)n4cccc(C)c4nc3n2C)c1	9%	x	x	-11%	-6%
O=C(/C=C/c1ccc(Br)o1)NC(c1ccccc1)c1ccccc1	-10%	-11%	-31%	45µM*	1%
Cc1ccc(-c2cc(C(=O)N(Cc3ccccc3)Cc3ccco3)no2)cc1F	-14%	x	x	6%	17%
SMILES	FMDV inh	AMA1-RON2 inh	AmpC inh no detg	Sm TGR inh	AmpC detergent
CC(=O)c1cccc(NC(=O)c2ccc(N(Cc3ccccc3)S(C)(=O)=O)cc2)c1	32µM*	-4%	-4%	-1%	-13%
COc1ccc(C2=C/C(=C\c3ccc(OC(C)=O)cc3)C(=O)O2)cc1	-4%	2%	-28%	50µM*	-5%
CCC(C)NC(=O)Cn1c(=O)c2cccn2c2ccc(F)cc21 (centres undefined)	-23%	x	x	-8%	20%
Fc1cccc(Cl)c1CNc1n[nH]c(-c2ccco2)n1	67%	x	x	-7%	-7%
CCOC(=O)/C=C/C(=O)OCC(=O)N1CCN(C(=O)c2ccco2)CC1	u	0%	-11%	32µM*	-5%
CCOC(=O)c1c(C)[nH]c(C)c1S(=O)(=O)N1CCC(C(=O)NCc2ccc(N(C)C)cc2)CC1	-5%	x	x	0%	3%

Compound activity (PubChem)
